# Source: publication PMC4336329 (PLoS ONE, 2015)
# Hit rate of the full screen: of about 310,000 compounds, about 14,000 (4.5%) showed an effect of 50% or more. The effect is printed as a negative number. The sample as a whole holds a higher share of strong results than the screen did.
# Biological target: human ether-à-go-go-related gene (hERG) potassium channel (human, UniProt Q12809)
# Test: primary screen, population patch clamp on CHO cells stably expressing hERG; higher = less effect of the substance
# 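Further: peak tail current of the secondary pulse compared with the same well before compound.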
# human ether-à-go-go-related gene (hERG) potassium channel, sequence (Q12809 whole entry, looked up): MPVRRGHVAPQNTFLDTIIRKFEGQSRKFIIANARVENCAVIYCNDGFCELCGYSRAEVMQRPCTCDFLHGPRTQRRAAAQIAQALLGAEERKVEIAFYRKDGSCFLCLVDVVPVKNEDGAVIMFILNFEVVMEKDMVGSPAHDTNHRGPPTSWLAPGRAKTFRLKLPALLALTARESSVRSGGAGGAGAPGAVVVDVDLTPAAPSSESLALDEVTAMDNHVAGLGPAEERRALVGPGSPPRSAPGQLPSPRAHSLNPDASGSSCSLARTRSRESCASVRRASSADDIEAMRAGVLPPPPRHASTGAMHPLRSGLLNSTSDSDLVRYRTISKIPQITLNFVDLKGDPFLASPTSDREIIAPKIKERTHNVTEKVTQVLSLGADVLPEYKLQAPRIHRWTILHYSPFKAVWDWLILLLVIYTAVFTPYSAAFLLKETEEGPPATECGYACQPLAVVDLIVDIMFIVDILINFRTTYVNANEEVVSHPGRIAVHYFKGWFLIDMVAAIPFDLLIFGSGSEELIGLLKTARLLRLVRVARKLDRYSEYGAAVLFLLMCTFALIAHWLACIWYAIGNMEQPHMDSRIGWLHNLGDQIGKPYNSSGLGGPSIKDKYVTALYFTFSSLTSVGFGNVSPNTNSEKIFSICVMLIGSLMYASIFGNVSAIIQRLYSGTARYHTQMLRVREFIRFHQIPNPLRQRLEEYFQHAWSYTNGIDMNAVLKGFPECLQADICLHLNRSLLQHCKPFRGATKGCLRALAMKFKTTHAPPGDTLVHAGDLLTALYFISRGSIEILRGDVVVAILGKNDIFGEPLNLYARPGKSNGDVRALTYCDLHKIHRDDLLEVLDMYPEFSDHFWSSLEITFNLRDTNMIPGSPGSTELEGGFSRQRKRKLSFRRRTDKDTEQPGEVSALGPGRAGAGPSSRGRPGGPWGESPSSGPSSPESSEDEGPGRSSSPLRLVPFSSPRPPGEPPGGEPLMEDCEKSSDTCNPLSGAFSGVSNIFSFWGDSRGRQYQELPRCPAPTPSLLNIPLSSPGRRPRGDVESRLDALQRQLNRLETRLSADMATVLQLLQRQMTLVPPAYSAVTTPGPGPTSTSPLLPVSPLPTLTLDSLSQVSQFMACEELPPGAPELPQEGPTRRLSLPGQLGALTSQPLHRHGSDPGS
row,Compound,"hERG current change (%, negative = inhibition) at 10uM"
1,COC(=O)c1cc(NC(=O)c2cccnc2)cc(C(=O)OC)c1,11%
2,CCN(CC)CCCNC(=O)Cn1ncc2c(=O)oc3ccc(C)cc3c21,-7.17%
3,Cc1ccc(C2=NS(=O)(=O)N(C)C(C(=O)Nc3cc(C)n(CC(=O)N4CCCCC4)n3)=C2)cc1,10.3%
4,COc1cccc(-n2c(CN3CCN(Cc4ccccc4)CC3)nc3ccc([N+](=O)[O-])cc3c2=O)c1,-52.8%
5,CN(Cc1ccccc1)C(=O)c1ccc(NC(=O)c2ccccc2)cc1,-59.9%
6,CCCCN(CCCC)CCNC(=O)c1cn(CC)c2ccc(S(=O)(=O)N3CCc4ccccc4C3)cc2c1=O,-78.8%
7,CCOC(=O)C1=C(c2ccccc2)OC(N)=C(C#N)C1c1cccs1 (centres unmarked),3.11%
8,O=C(Nc1cccc(S(=O)(=O)N2CCOCC2)c1)[C@@H]1CCCN1S(=O)(=O)c1ccc(Cl)cc1,-62.8%
9,NC(=O)c1ccccc1OCC(=O)N1CCc2ccccc2C1,8.34%
10,Cc1oc(-c2ccccc2F)nc1CS(=O)CC(=O)NCc1ccccn1 (centres unmarked),-0.614%
11,Cc1ccc2c(c1)COc1c3ccc(C(=O)NCC4CC4)cc3nn1-2,-6.56%
12,COc1cc(OC)cc(C(=O)NCCNC(=O)c2ccccn2)c1,14.3%
13,O=C(Nc1ccccc1)N(CCCN1CCOCC1)Cc1cccs1,-40.1%
14,O=C(NCc1ccco1)c1ccccc1,8.8%
15,CCN(CC)S(=O)(=O)c1ccc(S(=O)(=O)N2CCC(C(=O)NC3CCN(Cc4ccccc4)CC3)CC2)cc1,14.8%
16,Cn1nc(C(=O)NCCCN2CCCCC2)c2c1-c1ccccc1S(=O)(=O)C2,-0.878%
17,Cc1noc2ncnc(N3CCCC3)c12,5.93%
18,CCOC(=O)CN/C=C(\C#N)c1ccccc1,16.2%
19,Br.N=c1n(CCN2CCCCC2)c2ccccc2n1CC(=O)c1cccc([N+](=O)[O-])c1,-69%
20,CN(CC(=O)Nc1cccc(F)c1)C(=O)c1ccc(N2CCCCCC2)c([N+](=O)[O-])c1,17.9%
21,COc1ccccc1C(=O)N1CCN(C2CCN(Cc3ccccc3)CC2)CC1,-23.2%

row,Compound,"hERG current change (%, negative = inhibition) at 10uM"
1,CC(NC(=O)c1ccc(Cl)cc1)C1CC2CCC1C2 (centres unmarked),2.08%
2,COc1ccc(-n2c(=O)[nH]cc(C(=O)N3CCc4ccccc43)c2=O)cc1,16.2%
3,Nc1nn(S(=O)(=O)c2ccccc2)cc1-c1ccc([N+](=O)[O-])cc1,-9.96%
4,Cc1ccc(S(=O)(=O)NC(CC(=O)NCc2ccco2)c2ccco2)cc1 (centres unmarked),-0.749%
5,O=C(NCc1ccc2c(c1)OCO2)C1CCCN1C(=O)Nc1ccc(Cl)cc1 (centres unmarked),-17.4%
6,Cn1c2ccccc2c2c(C(=O)NCC3CCCO3)cn(C3CCCC3)c(=O)c21 (centres unmarked),-0.664%
7,CNS(=O)(=O)c1ccc2c3c(cccc13)C(=O)N2,9.73%
8,CC[C@@]12C(=O)N(c3cccc(F)c3)C(=O)N1[C@H](c1cccc(C)c1)[C@@H]1C(=O)N(Cc3ccccc3)C(=O)[C@@H]12,0.427%
9,Cc1nnc(SCCn2c(N3CCCC(C)C3)nc3c2c(=O)n(C)c(=O)n3C)s1 (centres unmarked),-5.21%
10,COc1ccc(CN(C)C(=O)c2oc3ccccc3c2CSC)cc1F,14.4%
11,CC(OC(=O)c1ccc(-n2cnnn2)cc1)C(=O)Nc1ccccc1F (centres unmarked),-23.2%
12,COc1ccc2c(c1)c(C(=O)N/N=C/c1ccc(OC)c(OC)c1)c(C)n2C,-39.2%
13,COc1ccc(-n2c(SCC(=O)NNC(=O)c3ccccc3C)nnc2-c2ccncc2)cc1,-7.21%
14,CCCCn1c(=S)[nH]c2ccccc2c1=O,13.7%
15,C/C(=N\NC(=O)c1cccc(Br)c1)c1ccc(Br)cc1,16%
16,O=C(c1ccc2c(=O)n(C3CCCC3)c(=S)[nH]c2c1)N1CCN(C2CCCCC2)CC1,6.5%
17,Cc1cc(C(=O)OCC(=O)Nc2cccc(S(N)(=O)=O)c2)c2ccccc2n1,-4.62%
18,Brc1ccc(C=Nc2ccc(Nc3ccccc3)cc2)s1,9.59%
19,CCc1ccccc1NC(=O)c1cc2ncc(Br)cn2n1,9.22%
20,CN(C)CCNC(=O)c1cc2sc3ccccc3c2s1.Cl,-31.5%
21,COc1cccc(CC2(CO)CCCN(Cc3cn[nH]c3-c3cc(C)ccc3C)C2)c1 (centres unmarked),-59.2%

row,Compound,"hERG current change (%, negative = inhibition) at 10uM"
1,COc1ccc(-c2nnc(SC(C)C(=O)NCc3ccc4c(c3)OCO4)n2Cc2ccco2)cc1 (centres unmarked),-55.1%
2,Br.Cc1ccccc1OCC(=O)NN1Cc2ccccc2C1=N,-0.416%
3,COc1ccc(Cn2cc([N+](=O)[O-])nc2C)cc1[N+](=O)[O-],-2.26%
4,CCc1nnc(NC(=O)CSc2nnc(CSc3nc(C)cc(C)n3)o2)s1,3.21%
5,CCCCCc1nnc(NC(=O)c2cccc(S(=O)(=O)N3CCOCC3)c2)s1,-41.8%
6,O=C(NCc1ccc(F)cc1)C(C(=O)NCc1ccc(F)cc1)c1ncc(C(F)(F)F)cc1Cl,1.56%
7,COc1ccccc1/C=C/C(=O)NCC(=O)N/N=C/c1ccccc1[N+](=O)[O-],-36.9%
8,CS(=O)(=O)c1ccc(C(=O)OCC(=O)NC(=O)C2CCCCC2)cc1[N+](=O)[O-],28.1%
9,CC(=O)Nc1ccc(Sc2ncccc2C(=O)Nc2ccc(F)cc2)cn1,13.9%
10,Cc1[nH]c2ccccc2c1C(=O)C(=O)NCC1CCCO1 (centres unmarked),6.3%
11,CN1CCN(Cc2ccc(-c3ccc(Cl)cc3)o2)CC1,-31.7%
12,CCN(CC)CCCNC(=O)CSc1c2c(nc3cc(Cl)ccc13)CCCC2,-48.4%
13,CCC1(O)CC(C(=O)OC)=NN1C(=O)c1ccccc1 (centres unmarked),7.94%
14,COC(=O)c1ccccc1NC(=O)CN1CCCCC1,9.99%
15,CC(=O)c1c(C)[nH]c(C(=O)OCc2nc3ccsc3c(=O)[nH]2)c1C,-13.6%
16,COc1ccccc1Oc1ccccc1C(=O)O,0.941%
17,CCn1c(-c2cc(-c3ccc(C)cc3)nc3ccccc23)n[nH]c1=S,11.4%
18,Br.N=c1n(CC(=O)c2ccc([N+](=O)[O-])cc2)c2ccccc2n1Cc1ccccc1,-70.1%
19,COc1ccc(S(=O)(=O)N2CCCCCC2)cc1C(=O)N1CCN(c2ccccc2O)CC1,-70.6%
20,COc1cccc(CC2(CO)CCCN(Cc3ccccc3-c3ccco3)C2)c1 (centres unmarked),-75.8%
